Laboratory results: PubChem BioAssay AID588676 (Johns Hopkins Ion Channel Center, 2011)
The campaign covered roughly 310,000 compounds. About 3,900 (1.3%) were called active.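 How the source made its calls: active means calcium-response B-score plate-corrected more than 3 library SD below zero, starting fluorescence within 5 deviations, no agonist response on first addition; inactive means the rest.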 Only a selection was taken, and actives are over-represented in it overall.

The compounds below were run against Mas-related G-protein coupled receptor member X1 (Homo sapiens) (UniProt Q96LB2) (assay: antagonists of human MrgX1 receptor, primary screen, HEK293 cells, Fluo-4 calcium flux (AID 588676;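 on B-score: peak minus trough fluorescence over baseline after final BAM8-22 challenge near maximal dose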)). Conditions: Fluo-4, BAM8-22 antagonism, at 10 µM; stronger effect = lower value.
Chain of Mas-related G-protein coupled receptor member X1 (Homo sapiens) (Q96LB2 whole entry, looked up): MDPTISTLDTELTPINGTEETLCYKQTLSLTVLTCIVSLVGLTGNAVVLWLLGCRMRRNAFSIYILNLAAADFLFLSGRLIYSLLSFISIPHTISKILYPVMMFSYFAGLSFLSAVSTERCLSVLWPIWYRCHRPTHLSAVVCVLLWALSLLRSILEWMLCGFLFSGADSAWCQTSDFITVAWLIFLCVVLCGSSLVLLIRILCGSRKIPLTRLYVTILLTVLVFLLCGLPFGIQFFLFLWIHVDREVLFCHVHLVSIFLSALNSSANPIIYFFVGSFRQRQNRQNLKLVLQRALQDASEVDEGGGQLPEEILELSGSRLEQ
With `CNCC(O)c1cc(F)c(OCc2ccccc2)c(OCc2ccccc2)c1F` (stereo not given) the B-score was “inactive”. For `COC(=O)C1=C(c2cc3ccccc3o2)C[C@@H]2CC[C@H]1N2C(=O)NC1CCCCC1`, the B-score was “inactive”. For `CN1CCN(C(=S)SCC(=O)Nc2ccc(Cl)cc2C(=O)c2ccccc2)CC1`, the B-score was “inactive”. With `CCCCCn1c(=O)c(C(=O)NCc2ccccn2)c(O)c2ccccc21` the B-score was “inactive”. In the case of `COc1ccc(S(=O)(=O)NCc2ccc(C(=O)N3CCC4(CC3)OCCO4)cc2)cc1`, the B-score was -6.08 (active). For `Cc1cccc(NC(=O)N2CC3CC(C2)c2cccc(=O)n2C3)c1` (stereo not given), the B-score was “inactive”. `Cc1ccc(-n2c(O)c(C=NCC3CCCO3)c(=O)[nH]c2=O)c(C)c1` (stereo not given) was tested, and the B-score was “inactive”. For `COc1ccc(-c2nc(CS(=O)CC(=O)N3CCC4(CC3)OCCO4)c(C)o2)cc1` (stereo not given), the B-score was “inactive”. For `CCCCn1c(=O)c(C(=O)Nc2ccccc2Cl)c(O)c2ccccc21`, the B-score was “inactive”. With `CCCCCn1c(=O)c(C(=O)NCc2ccccc2)c(O)c2ccccc21` the B-score was -6.52 (active). `O=C(CCN1CCCCC1)NCC(=O)Nc1ccc(Br)cc1C(=O)c1ccccc1` was tested, and the B-score was -5.59 (active). For `O=C(CN1CCCCC1)Nc1ccc(Br)cc1C(=O)c1ccccc1Cl`, the B-score was “inactive”. For `COc1ccccc1C1=NCc2nnc(CSC)n2-c2ccc(Cl)cc21`, the B-score was “inactive”. `CCOC(=O)C1=C(C)OC(N)=C(C(=O)OC)C12C(=O)Nc1ccc(Br)cc12` (stereo not given) was tested, and the B-score was “inactive”. For `COc1ccccc1N1CCN(C(CNC(=O)Oc2ccccc2)c2cccnc2)CC1` (stereo not given), the B-score was “inactive”. With `CCOC(=O)C1SC2(C(F)(F)C(F)F)CC1(O)c1c(c(OC)c3occc3c1OC)O2` (stereo not given) the B-score was “inactive”. In the case of `CCCCCCCCCCCCn1ccc(=N)cc1`, the B-score was -5.32 (active). In the case of `COc1ccc(NC(=O)N2CCC3(CC2)OCCO3)c(OC)c1`, the B-score was “inactive”. `CC(C)c1ccc(OCC(=O)N2CCN(C)CC2)c(Br)c1` was tested, and the B-score was “inactive”. `CCOC(=O)C(O)(c1ccc(N=Cc2ccccc2O)c(C)c1)C(F)(F)F` (stereo not given) was tested, and the B-score was “inactive”.
